Assay outcomes as filed in PubChem.
HT1080NT lethal: kills 2HG-producing HT-1080-NT fibrosarcoma cells. HT-1080-NT fibrosarcoma viability, CellTiter-Glo ATP luminescence, 48 h. Potency, µM (doses to about 46.1 µM), without a hit: top-dose activity, negative = less viability, actives largely listed as cytotoxic. 1.6% of 360,000 active. AID 686970;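 note: NT is the 2HG producing partner of a matched IDH1 knockdown line; potency is the fitted concentration of half-maximal effect; 0% = DMSO-treated cells and -100% = media-only wells without cells; nearly all actives have a fitted effect of over 55% in size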
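HT-1080-NT fibrosarcoma cells (2HG-overproducing), 750 cells/well in RPMI with 5% FBS, dosed after 2 h and incubated 48 h at 37C. CellTiter-Glo luminescence normalized to DMSO and no-cell wells; concentration-response curves fitted and classed.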
DT40 TDP1 no CPT: qHTS for Inhibitors of human tyrosyl-DNA phosphodiesterase 1 (TDP1): qHTS in cells in absence of CPT; DT40 Tdp1-/- hTDP1 cells, no CPT, ATP luminescence, 48 h; Potency, µM (series often up to 46.2 µM), inactives show at the top dose activity change, negative = growth inhibition, most hits filed as inhibitors; 15% of 420,000 active; note: potency is the fitted concentration of half-maximal effect; nearly all actives have a fitted effect of over 55% in size
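Seeded 400 DT40-hTDP1 cells/well (vehicle DMSO, no 20 nM CPT); pinned compounds; ≥48 hr at 37 °C; CellTiter-Glo luminescence as viability measure.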
IL-1B inflam inh: blocks inflammasome-driven IL-1 beta release. THP-1 LPS/ATP IL-1B secretion, AlphaLISA, 16 h; stronger effect = lower value. activity change, % at 57.5 µM. 4.7% of 360,000 active; in the data active = activity change below about -50%; inconclusive = mostly about -30% to -49%
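THP-1 cells pretreated 1 hr with compounds (up to 57.5 uM final), then stimulated with LPS (250 ng/mL final) plus ATP (1.25 mM final); secreted IL-1B measured by AlphaLISA after 16 hr, decreased signal indicating inhibition.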
HT1080 IDH1KD tx: toxicity to HT-1080 IDH1 knockdown cells (counter line); HT-1080 IDH1 knockdown viability, ATP luminescence, 48 h; Potency, µM (highest dose often 46.1 µM), for inactives: at the top dose activity, negative = toxicity, actives largely listed as cytotoxic; 2% of 360,000 active; AID 686971;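 note: potency is the fitted concentration of half-maximal effect; 0% = DMSO wells and -100% = cell-free medium wells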
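% activity derives from luminescence (CellTiter-Glo), normalised to DMSO and no-cell wells. HT-1080-IDH1KD cells, 750/well, had 48 h compound exposure at 37 °C.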
TDP1 cell CPT: growth inhibition of DT40 Tdp1-/-;hTDP1 cells with camptothecin (screen for TDP1 inhibitors) | chicken DT40 Tdp1-/-;hTDP1 cells + 20 nM CPT, ATP luminescence, 48 h | Potency, µM (titrated, usually from 46.2 µM), without a hit: at the top dose activity change, negative = growth inhibition, usual class: inhibitors | 12% of 420,000 active | AID 686979; note: potency is the fitted concentration of half-maximal effect; nearly all actives have a fitted effect of over 55% in size
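Chicken DT40 Tdp1-/- cells complemented with human TDP1, 400 cells/well, exposed to compounds plus 20 nM camptothecin for at least 48 h at 37 C; viability read as ATP content by CellTiter-Glo luminescence.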
* hit, by the source's call; ? = inconclusive; . = no result shown; [ ] = another dose, or the depositor's remark. Shown are actives, neighbours in structure and some others; about 19% of the full set was active somewhere. Unless noted, calls come from the whole dose curve; as a rule, active = well fitted curve in the direction sought with a large enough effect; inconclusive = small, poorly fitted or top-dose-only effect, or another doubt; inactive = no such curve, though single readings can be large; an effect the other way counts as inactive or inconclusive. Unless noted, % is set by controls: 0 for no effect and ±100 for the full control effect.

SMILES | HT1080NT lethal | DT40 TDP1 no CPT | IL-1B inflam inh | HT1080 IDH1KD tx | TDP1 cell CPT
O=CNc1ccc2c(c1)Cc1cccc(NC=O)c1-2 | -12% | -3% | 17 | -20% | 15%
CCn1c(=O)c(C(=O)CN(C)Cc2cccc(OC)c2OC)c(N)n(Cc2ccccc2)c1=O | ? | 15µM* | 24 | 8% | ?
CNC(=O)CCc1ccc(OC)cc1 | 2% | -6% | 11 | 15% | 3%
CN(c1ccccc1)S(=O)(=O)c1cccc(NC(=O)CCNC(=O)c2ccc([N+](=O)[O-])cc2)c1 | 1% | ? | ? | -1% | ?
CCOc1ccccc1C(=O)N(Cc1cc(OC)c(OC)c(OC)c1)c1ccccn1 | . | ? | . | . | 18µM*
N#Cc1cnn(-c2cccc(Cl)c2)c1-n1cccc1 | 8% | 1% | 17 | 0% | 2%
CC(C)(C)Nc1nc(SCC(=O)Nc2ccccc2)nc(N2CCOCC2)n1 | -6% | 23µM* | -90* | -2% | ?
Nc1[nH]c(C(=O)c2ccccc2)c(-c2ccc(Cl)cc2Cl)c1C(=O)c1ccc(Cl)c(Cl)c1 | 2% | ? | ? | 0% | 18µM*
Cc1ccc(NS(=O)(=O)Cc2ccccc2)cc1Cl | -12% | ? | -86* | -4% | 4%
CCCCCCCCCCCCC/C=C/[C@@H](O)[C@H](CO)N(C)C | . | 1%[4.12 µM] | . | . | -2%[4.12 µM]
COc1ccc(Cl)c2sc(N(CCN(C)C)C(=O)CCS(=O)(=O)c3ccc(C)cc3)nc12 | ? | ? | -15 | -19% | ?
Cc1[nH]n(-c2ccc([N+](=O)[O-])cc2)c(=O)c1C=NCCc1c[nH]c2ccccc12 | ? | ? | 8 | ? | 12µM*
COc1ccc(CCNC(=O)c2ccc([N+](=O)[O-])cc2)cc1 | -4% | ? | 7 | 7% | 23µM*
CN(C(=O)c1cccc(S(=O)(=O)N2CCCC2)c1)C1CCCCC1 | 6% | ? | 18 | 1% | ?
O=C(CSc1n[nH]c(-c2ccccc2Br)n1)NCCN1C(=O)CSC1=O | 13% | 4% | 0 | 3% | 10%
CCOC(=O)/C(C#N)=C/C1=C(N2CCOCC2)CC(C)(C)OC1 | 18% | -14% | -1 | 12% | -12%
COc1cc(OC)c(NS(=O)(=O)c2cc(C(=O)OC(C)C(=O)NC3CC3)c(Cl)cc2Cl)cc1Cl (stereo not given) | 2% | 23µM* | -11 | 7% | 18µM*
O=c1cc(N2CCCCC2)c(-c2ccccc2)nn1Cc1c(Cl)cccc1Cl | 18µM* | 16µM* | -67* | 16µM* | ?
O=C1CNC(=O)/C1=C\N1CCN(C(c2ccccc2)c2ccccc2)CC1 | -3% | ? | -9 | -1% | ?
CCOC(=O)C1=CCC(c2cccc(C)c2)N(S(=O)(=O)c2ccc(C)cc2)C1 (stereo not given) | ? | 16µM* | 20 | ? | 18µM*
O=C(COC(=O)c1nc(Cl)ccc1Cl)NNC(=O)c1cccs1 | 1% | 3% | 15 | 0% | 1%
COc1cccc(CNC(=O)C2CCCN(c3nn4cc(-c5ccc(C)cc5)nc4s3)C2)c1 (stereo not given) | . | 15µM* | . | . | 21µM*
C=CCN(Cc1ccc(OC)c(OC)c1)C(=O)c1cc2cc(F)ccc2[nH]1 | ? | ? | 5 | ? | 13µM*
Cc1onc(-c2ccccc2)c1C(=O)OCC(=O)Nc1cc(S(=O)(=O)N2CCOCC2)ccc1Cl | ? | 23µM* | -21 | -20% | 23µM*
CS(=O)(=O)CCC(C(=O)O)N1C(=O)c2ccc(Oc3ccc(Cl)cc3)cc2C1=O (stereo not given) | 3% | -1% | 0 | 7% | -1%
SMILES | HT1080NT lethal | DT40 TDP1 no CPT | IL-1B inflam inh | HT1080 IDH1KD tx | TDP1 cell CPT
O=C(NCC1CCCO1)C(c1cccs1)N(Cc1cccs1)C(=O)Cn1nnc(-c2cccs2)n1 (stereo not given) | -13% | 18µM* | -4 | -12% | 16µM*
COc1ccc(C2(OC)Oc3cc(OC)ccc3C(=O)C2(O)OC)cc1 (stereo not given) | -6% | ? | -74* | ? | 23µM*
O=C(NC1CC1)C1CCN(S(=O)(=O)c2ccc(Cl)c([N+](=O)[O-])c2)CC1 | ? | ? | -97* | ? | -22%
COc1ccccc1C1=NNC(=Nc2cccc(S(=O)(=O)N(C)C)c2)SC1 | ? | ? | -72* | ? | ?
O=c1[nH]c(C2CCN(S(=O)(=O)Cc3ccccc3)CC2)nc2c1nnn2Cc1ccccc1 | -3% | ? | -20 | 0% | ?
O=C1[C@H]2[C@@H](c3ccc(C(F)(F)F)cc3)N[C@]3(CCCN(Cc4ccccc4)C3=O)[C@H]2C(=O)N1Cc1ccccc1 | -18% | 23µM* | -12 | ? | 23µM*
O=C(CSc1ccc(Cl)cc1)Nc1ccc(-c2nc3ccccc3[nH]2)cc1 | ? | 8.2µM* | -11 | ? | 12µM*
COc1ccc(N2CCN(CC(=O)Nc3nc(C)cs3)CC2)cc1 | 20% | -5% | 26 | 15% | 4%
Cc1occc1-c1nnc(SCC(=O)Nc2nc(-c3ccccc3)cs2)o1 | ? | ? | 26 | ? | -28%
O=C(O)CCCNC(=O)OCc1ccccc1 | -7% | 6% | -18 | -5% | 3%
O=C(Oc1ccc2c(c1)OCC2=O)c1ccc(Cl)cc1 | 7% | -10% | -7 | 20% | -2%
CCOC(=O)[C@]12CCC=C1N(CCC1=CCCCC1)C(=O)[C@H](CC(=O)NCCC(C)C)C2 | 5% | 16µM* | 0 | -15% | ?
CCc1cc2c(c(CC)n1)CCC(=O)N2Cc1ccc(-c2ccccc2-c2nn[nH]n2)cc1 | . | -3% | . | . | 10%
COc1ccc(-c2nnc(CSc3ncnc4sc5c(c34)CCC5)o2)cc1OC | -5% | 10µM* | -3 | -2% | ?
CCCC1S/C(=N/N=C/c2cccs2)NC1=O (stereo not given) | 8% | ? | -3 | -1% | ?
Cc1ccc(S(=O)(=O)c2nc(-c3ccccc3)oc2N2CCN(c3ccccc3)CC2)cc1 | . | 21µM* | . | . | 16µM*
CC(C)Oc1ccc(/C(O)=C2/C(=O)C(=O)N(CCN3CCNCC3)C2c2cccc([N+](=O)[O-])c2)cc1 (stereo not given) | 2% | -3% | 8 | 0% | 3%
CC(C)(C)OC(=O)C[C@H]1C/C=C\C[C@@H](CC(=O)N(CCO)Cc2ccccc2)C(=O)N2CCC[C@@H]2COC1=O | 0% | ? | -25 | -2% | ?
COC(=O)c1ccc(CNC(=O)Cn2cnc3c(SC)nc(N)nc32)cc1 | -7% | ? | 43 | 0% | 23µM*
COc1ccccc1CN(Cc1nc2ccccc2c(=O)[nH]1)C(=O)Nc1ccc(C)cc1 | 0% | ? | -4 | -23% | ?
Cc1cc2nc(C)n(CCCNC(=O)Nc3cccc4ccccc34)c2cc1C | -4% | 15µM* | ? | -19% | 23µM*
O=S(=O)(O)c1ccc(O)cc1 | . | 3% | . | . | 9%
CCOC(=O)c1ccc(-c2ccc(/C=N/NC(=O)c3cncc(Br)c3)o2)cc1 | 13% | 23µM* | 11 | 13% | ?
O=[N+]([O-])c1cccc(-c2nc(-c3ccccc3)c(-c3cccs3)[nH]2)c1 | -4% | ? | 8 | -29% | -25%
